Measurements as given in PubChem BioAssay (NCI).
The panel holds about 83,000 compounds, 20% with a hit somewhere; the sample as a whole holds those more often.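 Growth was measured after 48 h exposure to one concentration of compound in 96-well plates. Values under 10 count as active.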 Activity calls are given as the source filed them.

System: NCI-H322M lung
Test: NCI-60 one-dose screen, 48 h (100 = growth as untreated, 0 = no growth, -100 = all killed)
Conditions: 10 µM
Method: Growth inhibition of the NCI-H322M human Non-Small Cell Lung tumor cell line is measured as a screen for anti-cancer activity. Cells are grown in 96 well plates and exposed to the test compound for 48 hours. Compounds are tested at a single concentration, which is 10^-5 M for most compounds. The reported endpoint is percent growth (GI% or GIPRCNT), where numbers from 0 - 100% represent growth inhibition, and numbers from -100% - 0 represent cell death. For example, a value of 40 represents 60% growth inhibition. A value of 0 means no net growth occurred over the course of the experiment. A value of -40 indicates 40% of cells at the beginning of the experiment died by the end of the experiment. A value of -100 means all cells are dead at the end of the experiment.
NCI-60 Human Tumor Cell Lines Screen was performed using the standard one-dose NCI protocol, which is described in more detail at https://dtp.cancer.gov/discovery_development/nci-60/default.htm.
Compounds with GIPRCNT values below 10 were considered active. Activity score was based on GIPRCNT using the following formula: […]
Score is 0 for GIPRCNT values of 100 or above, 50 for GIPRCNT values of 0, and 100 for GIPRCNT values of -100.

How did the growth turn out when `O=[P@@]1(c2ccccc2)O[C@H](COCc2ccccc2)[C@@H](OCc2ccccc2)[C@H](OCc2ccccc2)[C@H]1O` was run?
The growth was 86.9% (inactive).

For `COc1ccc(/C(=C2\O[C@@H]([C@H]3COC(C)(C)O3)[C@H]3OC(C)(C)O[C@@H]23)c2cc(OC)c(OC)c(OC)c2)cc1O`, which growth is on record?
The growth was 34.8% (inactive).

How did the growth turn out when `CN(C)C=Nc1cc(Cl)ccc1Cl` was run?
The growth was 104% (inactive).

With `COc1ccc(-c2csc(NC(=O)CSc3nc(C)c(-c4ccccc4)n3Nc3ccccc3)n2)cc1` as the compound, how does the growth read?
Its growth is 69.8% (inactive).

Which growth does the source give for `CSCCCNC(=O)c1ccc2c(c1)/C(=C/c1[nH]c(C)cc1C)C(=O)N2` here?
Its growth is 50.4% (inactive).

For `Cc1cc(C)c(NC(=O)c2sc3nc4c(cc3c2N)C(=O)CCC4)c(C)c1`, which growth is on record?
The growth was 56.3% (inactive).

With `Cc1ccc(NC(=O)Nc2cccnc2)cc1NC(=O)Nc1cccnc1` as the compound, how does the growth read?
Its growth is 100% (inactive).

How did the growth turn out when `COc1ccc(N2C(=O)C3c4[nH]c5ccc(OCc6ccccc6)cc5c4C4CCC(C(C)C)CC4C3C2=O)cc1` (stereo not given) was run?
The growth was 102% (inactive).

Which growth does the source give for `N#CCCN1C/C(=C/c2ccccc2)C(=O)/C(=C/c2ccccc2)C1` here?
Its growth is 86% (inactive).

For `O=C1/C(=C\c2ccc(Cl)cc2)CN(C(=O)c2ccccc2)C/C1=C\c1ccc(Cl)cc1`, which growth is on record?
Its growth is 74.5% (inactive).

Which growth does the source give for `COc1ccc(/C=C2/CN(CCC#N)C/C(=C\c3ccc(OC)cc3)C2=O)cc1` here?
The growth was 76% (inactive).

For `CCCCCCN1C(=O)C2=C(c3ccc(Cl)cc3)Nc3c(c(C)nn3-c3ccccc3)C2c2ccccc21` (stereo not given), which growth is on record?
Its growth is 90.5% (inactive).

Which growth does the source give for `COc1cc(-c2cc(/C=C3\C(=O)Nc4ccc(Cl)cc43)[nH]n2)cc(OC)c1OC` here?
Its growth is 51.5% (inactive).

Which growth does the source give for `Cc1nc2c(c(=O)[nH]1)OCN(Cc1ccccc1)C2` here?
Its growth is 105% (inactive).

With `COc1ccc2c(c1)O/C(=C\c1ccc([N+](=O)[O-])o1)C2=O` as the compound, how does the growth read?
The growth was 41.5% (inactive).

`O=C1OCC2=C1C(c1cccc(Cl)c1)c1cc3c(cc1N2CCO)OCO3` (stereo not given) was tested. Which growth did it give?
Its growth is 42.8% (inactive).

With `CCOC(=O)C(NC(=O)C(Cl)Cl)C(O)c1ccccc1` (stereo not given) as the compound, how does the growth read?
The growth was 105% (inactive).

Which growth does the source give for `COc1cc(Cc2cc(-c3ccc(Cl)cc3)n[nH]c2=O)ccc1O` here?
Its growth is 119% (inactive).

Which growth does the source give for `Clc1ccc(Nc2ccnc(NCCNc3ccnc4cc(Cl)ccc34)n2)cc1` here?
Its growth is 20.1% (inactive).

How did the growth turn out when `Nc1ccc2c(c1)C1(CCC2)NC(=O)NC1=O` (stereo not given) was run?
Its growth is 103% (inactive).

How did the growth turn out when `Nc1nc(-c2ccccc2Cl)cc(-c2ccc(Cl)cc2Cl)n1` was run?
The growth was 89.5% (inactive).

Which growth does the source give for `COc1ccc(Cl)cc1-n1nnc(-c2nc3ccccc3[nH]2)c1N` here?
Its growth is 75% (inactive).

For `Cc1ccc(NC(=O)NC2CCCCC2)cc1`, which growth is on record?
Its growth is 92.2% (inactive).

How did the growth turn out when `O=c1[nH]c(-c2ccc(Cl)cc2)nc2sc3c(c12)CCCC3` was run?
Its growth is 114% (inactive).

With `O=C1/C(=C\c2ccccc2)CN(C(=O)c2ccccc2)C/C1=C\c1ccccc1` as the compound, how does the growth read?
Its growth is 75.8% (inactive).

For `COc1cc(NC(=O)CCSc2nc3ccc(Cl)cc3c(=O)n2Cc2ccccc2)cc(OC)c1OC`, which growth is on record?
Its growth is 83.1% (inactive).

`COc1cc2cc3c(nc2cc1OC)CCN3Cc1ccc(NC(=O)c2ccc(Cl)c(C(F)(F)F)c2)cc1` was tested. Which growth did it give?
The growth was 84.9% (inactive).

Which growth does the source give for `CSc1nc(=O)n(Cc2ccc(F)cc2)c(=O)n1Cc1ccc(C)cc1` here?
The growth was 112% (inactive).

Which growth does the source give for `O=S(=O)(Nc1ccccn1)c1ccc(N=Nc2ccc(O)c3ncccc23)cc1` here?
The growth was -11.8% (active).

With `O=C(CCCCC[P+](c1ccccc1)(c1ccccc1)c1ccccc1)NC(COC(=O)C(Cl)Cl)(COC(=O)C(Cl)Cl)COC(=O)C(Cl)Cl` as the compound, how does the growth read?
Its growth is 99.5% (inactive).

With `O=C(CSSCC(=O)c1ccc(Cl)cc1)c1ccc(Cl)cc1` as the compound, how does the growth read?
Its growth is 72.2% (inactive).

How did the growth turn out when `COc1ccc(CN2CCC(N3CCCC3=O)c3cc(Cl)ccc32)cc1` (stereo not given) was run?
The growth was 104% (inactive).

How did the growth turn out when `COc1ccc2c(c1)C(=O)c1c-2c(OCCN(C)C)nc2ccccc12` was run?
Its growth is -5.17% (active).

`CCN(CCCCCCCCCCN1CC(=O)N(CCCCCCCCCCN(CC)Cc2ccccc2OC)CC1=O)Cc1ccccc1OC` was tested. Which growth did it give?
The growth was 18.4% (inactive).

Which growth does the source give for `C/C(N)=C(\C#N)C(=O)c1ccccc1` here?
The growth was 107% (inactive).

How did the growth turn out when `COc1ccc2c(c1)-c1c(c3cc(OC)ccc3n(CCN(C)C)c1=O)C2=O` was run?
Its growth is -14.4% (active).

For `Cc1nc2oc3ccccc3c(=O)c2cc1C(=O)NCc1ccccc1`, which growth is on record?
Its growth is 76.2% (inactive).

With `COc1cccc(NC(=O)c2sc3nc4c(cc3c2N)C(O)CCC4)c1` (stereo not given) as the compound, how does the growth read?
The growth was 44.5% (inactive).

For `COc1cc(Cl)cc(-c2nn(-c3cccc(NC(=O)Nc4ccc(Cl)c(Cl)c4)c3)cc2-c2ccncc2)c1`, which growth is on record?
The growth was 32.3% (inactive).

With `COc1cc(-c2cc(C(=O)N3CCN(C(=O)c4ccccc4NCc4cccs4)CC3)nc3cc(-c4ccccc4)nn23)cc(OC)c1OC` as the compound, how does the growth read?
Its growth is 72.1% (inactive).
